Assay outcomes (PubChem)
An excerpt weighted towards active compounds, which were near 22% of everything screened.
Shiga toxin inh: inhibitors of Shiga toxin in Vero cells; AID 2315; inhibition, % at 38.7 µM; 290,000 compounds, 9.2% hits; Vero cells, Shiga toxin protein synthesis inhibition reporter; in the data active = inhibition mostly above about 28%, no sharp cut-off; inactive = mostly below about 43%
Pf growth 96h: P. falciparum growth inhibition at 96 hour, primary screen for plastid delayed-death inhibitors; P. falciparum luciferase reporter growth, 96 h; Potency, µM (top dose mostly 28.7 µM), actives largely listed as inhibitors; 320,000 compounds, 6.9% hits
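Compounds incubated with erythrocytes infected by luciferase-expressing P. falciparum (2% hematocrit, 0.05% parasitemia final) for 96 hours, 37 C in 5% CO2. Growth inhibition scored as decreased luciferase luminescence.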
LmPK inh: blocks Leishmania mexicana pyruvate kinase activity. purified LmPK, Kinase-Glo ATP luminescence, 1 h. AID 1721. Potency, µM (titrated, usually from 57.5 µM), actives largely listed as inhibitors. 290,000 compounds, 0.37% hits. Q27686
Target sequence (Q27686 whole entry, looked up): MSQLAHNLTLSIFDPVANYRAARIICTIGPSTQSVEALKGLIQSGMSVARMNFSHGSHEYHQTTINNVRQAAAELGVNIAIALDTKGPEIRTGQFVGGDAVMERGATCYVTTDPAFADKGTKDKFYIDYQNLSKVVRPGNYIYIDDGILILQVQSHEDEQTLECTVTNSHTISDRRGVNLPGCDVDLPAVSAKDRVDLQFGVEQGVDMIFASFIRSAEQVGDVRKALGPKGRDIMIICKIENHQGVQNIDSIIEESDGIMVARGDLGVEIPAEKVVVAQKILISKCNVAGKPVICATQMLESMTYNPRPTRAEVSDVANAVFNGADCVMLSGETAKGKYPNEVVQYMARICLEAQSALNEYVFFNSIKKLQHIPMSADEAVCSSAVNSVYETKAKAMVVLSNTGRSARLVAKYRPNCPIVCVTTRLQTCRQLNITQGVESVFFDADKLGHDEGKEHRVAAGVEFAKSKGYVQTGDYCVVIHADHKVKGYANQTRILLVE
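Screened at intermediate enzyme activity to detect both inhibitors and activators: LmPK at 0.1 nM, with a 0.5 nM enzyme column as activation reference. PEP 0.5 mM, ADP 0.1 mM; ATP detected by luminescence after 1 h.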
Pf growth 48h: inhibits P. falciparum growth in the first generation, 48 h. P. falciparum luciferase growth in erythrocytes, 48 h. 310,000 compounds, 5.9% hits. Potency, µM (highest dose often 28.7 µM), hits mostly inhibitors
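Cell-based growth assay: transgenic P. falciparum expressing firefly luciferase, cultured in red cells within RPMI 1640 containing 0.5% w/v Albumax, 24 mM bicarbonate and gentamycin. A drop in luciferase activity indicates inhibition.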
Cycloheximide cs: counter-screen for Shiga toxin inhibitors: cycloheximide protein synthesis inhibition. max response, %. 300,000 compounds, 12% hits. cell reporter, cycloheximide protein synthesis inhibition counterscreen. AID 2314; in the data active = max response mostly above about 13%, no sharp cut-off; inactive = mostly below about 14%; note: read at 38.3 µM for the half of the compounds with a filed dose
A number is an active result; – = inactive; ? = inconclusive; · = not tested or not shown; [ ] = dose if it differs, or a comment. Unless noted, calls come from the whole dose curve; as a rule, active = well fitted inhibition curve with a large enough effect; inconclusive = small, poorly fitted or top-dose-only effect, or another doubt; inactive = no such curve, though single readings can be large or run the other way.

SMILES | Shiga toxin inh | Pf growth 96h | LmPK inh | Pf growth 48h | Cycloheximide cs
CCCCNC(=O)c1ccc(SCC(=O)N(CC)CC)c([N+](=O)[O-])c1 | – | 1µM | – | – | –
CCN1CCc2nc3ccccc3c(C(=O)Nc3ccc(NC(C)=O)cc3)c2C1 | – | – | – | – | –
O=C(c1cc(-c2ccc3c(c2)OCO3)on1)N1CCN(c2ccccc2)CC1 | 61.5 | ? | – | – | 56.4
CC(C)(C)C(=O)NC(=S)Nc1sc2c(c1C(N)=O)CCC2 | – | ? | – | – | 22
COC(=O)N/N=C/c1cn(CCOc2ccc(OC)cc2)c2ccccc12 | – | ? | – | –[0.00184 µM] | –
NC(=O)C1CC(=O)N(c2ccc(OCC(=O)Nc3ccc(F)cc3)cc2)C1 (stereo not drawn) | · | – | · | – | ·
CCCCCN(C(=O)CCC(=O)OCC(=O)N(C)c1ccccc1)c1c(N)n(CCCC)c(=O)[nH]c1=O | · | – | · | – | ·
O=C(OCc1ccc([N+](=O)[O-])cc1)c1ccc2ccccc2n1 | – | – | – | – | –
O=C(COC(=O)c1ccccc1Br)Nc1ccccc1F | 57 | – | – | – | 55
COC(=O)Nc1ccc2c(c1)N(C(=O)CCCl)c1ccccc1S2 | – | – | – | –[0.00184 µM] | –
O=C1/C(=C/c2ccc(N3CCOCC3)o2)SC(=Nc2ccccc2)N1CCc1c[nH]c2ccccc12 | – | 1.7µM | – | 9.3µM | –
COc1ccccc1NC(=O)Nc1nnc(CC(=O)Nc2ccccc2C)s1 | – | ? | – | ? | –
CCNc1nc(OC)nc(N2CCC(Cc3ccccc3)CC2)n1 | – | 13.1µM | – | – | –
Cc1ccc(O)c(C(=O)c2cnc3c(c2)COc2ccccc2-3)c1 | – | ? | – | 4.1µM | –
CCOC(=O)Cc1csc(NC(=O)C(NC(=O)C2CCC(C)CC2)C(C)C)n1 (stereo not drawn) | – | – | – | –[0.00184 µM] | –
CN1[C@H]2CC(OC(=O)[C@H](CO)c3ccccc3)C[C@H]1[C@H]1O[C@H]12 (stereo partly drawn) | · | – | · | – | ·
O=C(COc1ccc2ccc(=O)oc2c1)Nc1ccc(N2CCOCC2)cc1 | – | – | – | – | –
Nc1nnc(COc2ccc(Br)cc2Br)s1 | 92 | – | – | – | 21
Cc1ccc(NC(=O)C(C)N2C(=O)c3ccccc3C2=O)cc1S(=O)(=O)N1CCOCC1 (stereo not drawn) | – | – | – | – | –
O=[N+]([O-])c1ccc(Cc2ccccn2)cc1 | · | ? | · | – | ·
COc1cccc(C2C([N+](=O)[O-])=C(N)Oc3cc(C)oc(=O)c32)c1 (stereo not drawn) | – | – | – | – | –
c1ccc(-n2cc(CN3CCC(N4CCOCC4)CC3)c(-c3ccc4c(c3)OCO4)n2)cc1 | – | ? | – | ? | –
CC(=O)c1c(C)nc2ccccc2c1N | – | · | – | – | –
Cc1nc(NCc2cccnc2)c2c3c(sc2n1)CCCC3 | – | – | – | ? | –
COc1cccc2sc(Nc3nnc(-c4ccccc4Cl)o3)nc12 | – | 1.31µM | – | 9.28µM | –
SMILES | Shiga toxin inh | Pf growth 96h | LmPK inh | Pf growth 48h | Cycloheximide cs
NS(=O)(=O)c1ccc(CCNc2ccc(C(F)(F)F)cn2)cc1 | – | – | – | – | –
CCc1cc(OCCCSc2nc(C)cc(=O)[nH]2)ccc1Cl | – | · | – | ? | –
Cc1ccc(S(=O)(=O)N2CCN(C(=O)Cc3c(F)cccc3Cl)CC2)cc1 | · | – | · | – | ·
Cc1ccc(C(=O)N2CCCCC2C(=O)O)o1 (stereo not drawn) | – | – | – | – | –
Cc1onc(C(=O)N2CCN(Cc3ccccc3)CC2)c1[N+](=O)[O-] | – | 15µM | – | – | –
COc1ccc(NC(=O)CN(C)C(=O)Cc2ccc3c(c2)CCC3)cc1 | – | – | – | – | –
CC(C)C(C(=O)Nc1ccncc1)c1ccc(Cl)cc1 (stereo not drawn) | – | 1.5µM | – | 3.3µM | –
CC(=O)Nc1cc(C(=O)N2CCc3ccccc3C2)ccc1Sc1ccc(Cl)cc1 | – | – | – | – | –
CCCC(=O)NC(c1cccs1)c1cc(Cl)c2cccnc2c1O (stereo not drawn) | – | ? | – | 3.7µM | –
CCCCC1(Cc2cccc([N+](=O)[O-])c2)C(=O)N(c2ccccc2)N(c2ccccc2)C1=O | – | ? | – | 3.7µM | –
O=C(CN1CCC(C(=O)c2ccc(Cl)cc2)CC1)NC1CCCC1 | – | – | – | – | –
Cn1c(-c2ccc[nH]c2=O)nc2cc(Cl)ccc21 | – | – | – | ? | –
CCCOC1CCCN(Cc2nc(-c3cnccn3)no2)C1 (stereo not drawn) | – | 10µM | – | – | –
CN(CC(=O)Nc1c(Cl)cccc1Cl)C(=O)C1CCN(C(=O)Nc2ccccc2)CC1 | · | – | · | ? | ·
Cc1cc(=O)oc2c(C(=O)/C=C\c3cccs3)c(O)ccc12 | – | 13.1µM | – | – | –
